# Measured values as given in article PMC4552634, “A New Set of Chemical Starting Points with Plasmodium falciparum Transmission-Blocking Potential for Antimalarial Drug Discovery” (PLoS ONE, 2015).
# Hit rate of the full screen: of about 13,000 compounds, about 3,200 (25%) showed an effect of 50% or more. The list shows a part of the results.
# Test system: P. falciparum stage V gametocytes
# Design: BacTiter-Glo ATP luminescence viability of purified stage V gametocytes in 384-well plates, per cent inhibition versus DMSO
# Conditions: 48 h, 5 µM; inhibitor
row,Structure (SMILES),% Inhibition
1,O=C(Nc1ccc2oc(-c3ccc(Cl)cc3Cl)nc2c1)c1ccc([N+](=O)[O-])o1 [TCMDC-123753],49.41%
2,CC(NC(=O)c1ccc(O)c(-c2ccc(Cl)c(Cl)c2)c1)C(=O)NCCN1CCOCC1 (centres unmarked) [TCMDC-140849],3.738%
3,COc1ccc(Oc2ccc(-c3c(C)[nH]c(C)c(Cl)c3=O)cc2)cc1 [TCMDC-136134],78.59%
4,NCc1cccc(-c2cccc(CN(C(=O)Nc3ccccc3)C3CCN(Cc4ccccc4)CC3)c2)c1 [TCMDC-140583],102.4%
5,O=C(NCc1ccccc1)c1nn(CCCN2CCC(N3CCCC3)CC2)cc1-c1ccc(Cl)c(Cl)c1 [TCMDC-141728],73.12%
6,c1ccc(Oc2ccc(Nc3nncc4ccccc34)cc2)cc1 [TCMDC-137229],25.45%
7,CS(=O)(=O)Cc1ccc(Nc2nccc(-c3c(-c4cccc(NC(=O)c5c(F)cccc5F)c4)nn4ccccc34)n2)cc1 [TCMDC-135669],-24.51%
8,O=C(CN1CCN(C(=O)c2ccco2)CC1)Nc1ccccc1Br [TCMDC-124849],32.72%
9,COc1cc(CCNC(=N)/C=C/c2ccc(Cl)cc2)ccc1Cl [TCMDC-137457],106.7%
10,O=C(Nc1cc(Cl)cc(Cl)c1)c1cc(Cl)c(=O)n(Cc2ccc(Cl)cc2)c1 [TCMDC-123810],18.7%
11,COc1ccc(-c2ccc(NC(=O)c3cccc(Cl)c3)cc2)cc1CN(C)CCN(C)C [TCMDC-133335],14.93%
12,COc1ccc(NC(=O)c2ccc3[nH]c(-c4ccc(Cl)cc4)cc3c2)cc1OCCN(C)C [TCMDC-138706],-82.62%
13,CN1CCC(c2csc3ccc(NC(=O)Nc4ccc(-c5ccncc5)c5ccccc45)cc23)CC1 [TCMDC-139229],21.21%
14,CCc1ccccc1N1CCN(CCCC(=O)c2ccc(NC(=O)c3ccc(Cl)cc3)cc2)CC1 [TCMDC-138230],-10.32%
15,O=C(Cc1ccccc1)NC(CCN1CCC(O)(c2cccc(C(F)(F)F)c2)CC1)c1ccc(Cl)c(Cl)c1 (stereo not drawn) [TCMDC-141711],14.28%
16,COc1ccc2cc(C(=O)NC3CCC(CCN4CCc5cc(C#N)ccc5C4)CC3)[nH]c2c1 (stereo not drawn) [TCMDC-139193],-26.16%
17,COc1cc(NC(=O)Nc2cc(C)nc3ccccc23)cc(OC)c1 [TCMDC-139821],78.53%
18,O=C(/C=C/c1ccc(Cl)c(Cl)c1)NCCCCCN1CCN(C(=O)Nc2ccc(OC(F)F)cc2)CC1 [TCMDC-135733],4.05%
19,Cc1[nH]c(C)c(-c2ccc(Cl)cc2Cl)c(=O)c1Br [TCMDC-137428],6.285%
20,CC1CN(Cc2ccc(-c3ccc(-c4nc5ccc(F)cc5[nH]4)s3)cc2)CC(C)O1 (centres unmarked) [TCMDC-133819],9.471%
21,CCOc1cc(C(=O)NCCc2ccc(Cl)c(Cl)c2)ccc1-c1nc2ccc(Cl)cc2[nH]1 [TCMDC-140905],-12.3%
22,CCN1C(=O)C(CC(=O)Nc2cccc(Cl)c2)N(Cc2ccc(OC)c(OC)c2)C1=S (centres unmarked) [TCMDC-123795],79.41%
23,c1ccc(CN2CCC(NCc3ccccc3-c3ccc(CNC4CCCC4)cc3)CC2)cc1 [TCMDC-140473],106.4%
24,Cc1[nH]c(C)c(-c2ccc(-c3ccc(OC(F)(F)F)cc3)cc2)c(=O)c1Br [TCMDC-134726],85.61%
25,COc1cc(-c2cc(-c3ccc(S(C)(=O)=O)cc3)cnc2N)ccc1O [TCMDC-133343],105.4%
26,COc1cc(Cc2cnc(N)nc2N)cc(OCCCCCC(=O)O)c1OC [TCMDC-137677],-23.13%
27,CC(C)CC(=O)N1CCNC[C@@H]1C(=O)NC1CC1 [TCMDC-141241],28.73%

row,Structure (SMILES),% Inhibition
1,Cc1[nH]c(C)c(-c2ccc(-c3ccc(F)cc3)cc2)c(=O)c1Br [TCMDC-137421],28.52%
2,CCn1c(-c2nc(-c3ccnc(N4CCN(C)CC4)c3)cnc2N)nc2cc(S(C)(=O)=O)ccc21 [TCMDC-134155],31.49%
3,Cc1cc(OCCCN2CCC(NS(=O)(=O)c3ccc(C(F)(F)F)cc3)CC2)c2ccccc2n1 [TCMDC-136277],-32.21%
4,CCOc1ccccc1CCNC(C)Cc1ccc(C(=O)Nc2ccc(CC(C)NCCc3cccc(Cl)c3)cc2)cc1 (centres unmarked) [TCMDC-139805],111.8%
5,CCN(CC(C)O)C(=O)c1ccc(-c2ccc(-c3nc4cccc(C)c4[nH]3)cc2)cc1 (stereo not drawn) [TCMDC-132503],-12.34%
6,CCNc1cc(C(=O)N[C@@H](Cc2ccccc2)[C@H](O)CNCC(C)C)cc(N2CCCC2=O)c1 [TCMDC-138888],11.22%
7,Cc1cc(C(=O)Nc2ccc3c(c2)CCN3C2CCN(Cc3cc(F)cc(F)c3F)C2)no1 (stereo not drawn) [TCMDC-135083],0.2789%
8,COc1nc2c(CCN3CCC(NCc4ccc5c(n4)NC(=O)CO5)CC3)c(Cl)cnc2cc1F [TCMDC-135766],-7.442%
9,Cc1cccc(CNc2nc(C)cc(N[C@@H](CC(C)C)C(=O)NCCOc3ccccc3)n2)c1 [TCMDC-134892],-42.27%
10,CCc1ccc(S(=O)(=O)Nc2ccc(CCN(C)C3CCN(C)CC3)cc2)cc1 [TCMDC-134082],40.08%
11,CCCc1cn2c3c(cc(C(=O)N[C@@H](Cc4ccccc4)[C@H](O)CNC4CCCCC4)cc13)N(CC)S(=O)(=O)CC2 [TCMDC-135773],81.38%
12,Cn1cccc1C(=O)C(=O)Nc1ccc(-c2ccc(-c3nc4ccc(F)cc4[nH]3)cc2)cc1 [TCMDC-136780],-3.552%
13,O=C(c1ccc(Cl)cc1)N1CCOC(CCN2CCC(c3ccccc3)CC2)(c2ccc(Cl)c(Cl)c2)C1 (centres unmarked) [TCMDC-135351],-32.03%
14,CC(CN1CCN(C)CC1)C(=O)Nc1cccc(-c2ccc(-c3nc4ccc(C(F)(F)F)cc4[nH]3)cc2)c1 (stereo not drawn) [TCMDC-137152],80.48%
15,CCCO[C@H](C(=O)OC)[C@@H](CC1Cc2ccccc2C1)C(=O)NCCC1=CCCCC1 [TCMDC-140419],-16.75%
16,CC(C)CN(C)c1ncnc2c1nc(-c1cncc(C#N)c1)n2CCNCc1ccccc1 [TCMDC-136555],12.57%
17,CC(=O)Nc1cccc(C(=O)Nc2cccc(-c3ccc(-c4nc5cc(F)ccc5[nH]4)s3)c2)c1 [TCMDC-132142],5.899%
18,Cc1cc(-c2nc3ccc(N4CCN(C)CC4)cc3[nH]2)nn1Cc1cc(Cl)ccc1OCC(C)C [TCMDC-136722],42.92%
19,CN1CCN(c2ccnc3ccc(NC(=O)Nc4ccc(Cl)c(Cl)c4)cc23)CC1 [TCMDC-139321],12.28%
20,CN1CC[C@@H](Oc2cc(C(=O)NCc3ccc(Cl)c(Cl)c3)ccc2C(F)(F)F)C1 [TCMDC-136228],28.38%
21,Nc1nc(N)c2c(ccc3c2ccn3Cc2ccccn2)n1 [TCMDC-137980],111.5%
22,CN1CCN(S(=O)(=O)c2cccc(Nc3nccc(N(C)c4ccc5c(c4)nc(NC(=O)c4cccs4)n5C)n3)c2)CC1 [TCMDC-134378],79.98%
23,O=C(O)C(F)(F)F.c1cc(CNCC2CCCO2)cc(-c2ccc(-c3nc4ccccc4[nH]3)s2)c1 (centres unmarked) [TCMDC-133107],-4.99%
24,CC(C)C[C@H](NC(=O)c1ccc(F)cc1)C(=O)N[C@H](/C=N/NC(=O)c1ccccc1)CCc1ccccc1 [TCMDC-135680],-1.54%
25,FC(F)(F)c1ccc2[nH]c(-c3ccc(-c4cccc(CNCCc5cccnc5)c4)s3)nc2c1.O=C(O)C(F)(F)F [TCMDC-132874],67.94%
26,COc1ccc(-c2ccc(CN(C)C3CCC(NC(=O)c4cc5ccccc5[nH]4)CC3)cc2)cn1 (centres unmarked) [TCMDC-132893],48.26%
27,O=C(O)C(F)(F)F.c1ccc2[nH]c(-c3ccc(-c4ccc(CN5CCN(CCN6CCOCC6)CC5)cc4)cc3)nc2c1 [TCMDC-133928],-28.02%

row,Structure (SMILES),% Inhibition
1,Cc1ccc(Nc2nccc(NCC(O)c3ccc(C(F)(F)F)cc3)n2)cc1 (stereo not drawn) [TCMDC-136593],10.35%
2,O=C(Nc1cc(F)cc(F)c1)NC1CCN(CCCCCNC(=O)C2CC2c2ccc(Cl)c(Cl)c2)CC1 (centres unmarked) [TCMDC-136252],75.57%
3,CCCCNc1c(CC)c(C)c(C#N)c2nc3ccccc3n12 [TCMDC-125729],72.07%
4,COc1ccc(C(=O)NC(c2ccc(Cl)cc2Cl)c2cc(Cl)c3cccnc3c2O)cc1 (centres unmarked) [TCMDC-125549],15.16%
5,COc1ccc(-n2ccnc2SCC(=O)Nc2cc(C)ccc2C)c(OC)c1 [TCMDC-123824],-3.768%
6,COc1ccc(-c2csc(NC(=O)CCC(=O)O)n2)cc1OC [TCMDC-124274],-7.165%
7,Cc1cccc2nc(-c3cccc(-c4cccc(CNCCN5CCNCC5)c4)c3)[nH]c12 [TCMDC-132873],108%
8,Oc1ccc(-c2nc3c4cc(I)ccc4c4ccc(I)cc4c3[nH]2)cc1 [TCMDC-124199],-25%
9,O=S(=O)(Nc1ccc2nccc(N3CCNCC3)c2c1)c1ccc2oc3ccccc3c2c1 [TCMDC-139406],-1.818%
10,CC1CC(C)CN(CC(O)CNC(=O)Nc2ccc(Br)cc2)C1 (stereo not drawn) [TCMDC-134636],5.991%
11,CCN(CCO)CCCC(C)Nc1ccnc2cc(Cl)ccc12 (centres unmarked) [TCMDC-123987],30.66%
12,O=C(Nc1ccnc2ccccc12)NC1CCN(Cc2ccccc2)CC1 [TCMDC-139643],-13.5%
13,N#Cc1ccc(NC(=O)c2ccc(Cc3ccc4c(c3)CCN(C3CCC3)CC4)cn2)cc1 [TCMDC-136453],22.22%
14,Cn1nccc1C(=O)NCCNCc1ccc(-c2ccc(-c3nc4cc(C(F)(F)F)ccc4[nH]3)s2)cc1.O=C(O)C(F)(F)F [TCMDC-133018],-29.18%
15,CCOc1cc(C(=O)Nc2ccccc2N2CCN(S(C)(=O)=O)CC2)cc(OCC)c1OCC [TCMDC-124994],1.091%
16,O=C(Nc1ccc(Cl)cc1)c1cc(Cl)ccc1NC(=O)C1CCc2ccccc2O1 (centres unmarked) [TCMDC-136640],-15.02%
17,CCc1cccc(-n2c(=O)c3cccnc3n2CC(=O)NCc2ccccc2Cl)c1 [TCMDC-125159],19.11%
18,COc1cc(/C=C/C(=O)NC2CCC(N3CCC(c4ccccc4C)CC3)CC2)cc(OC)c1 (centres unmarked) [TCMDC-133516],-90.94%
19,CCCN(CC1CC1)c1ncc(-c2cccc(CNCCC3CCCN3C)c2)cn1 (centres unmarked) [TCMDC-133142],40.53%
20,O=[N+]([O-])c1ccc(Nc2nc(N/N=C/c3cccc(O)c3)nc(N3CCCC3)n2)cc1 [TCMDC-123855],36.76%
21,COc1ccc(S(=O)(=O)NCC2CCCN(CCCCCNC(=O)/C=C/c3ccc(Cl)c(Cl)c3)C2)cc1 (centres unmarked) [TCMDC-139595],95.6%
22,Cn1cccc1C(=O)Nc1cccc(-c2nn3ccccc3c2-c2ccnc(Nc3ccc4c(c3)OCCO4)n2)c1 [TCMDC-135663],-4.275%
23,O=[N+]([O-])c1ccc2nc(Nc3ccc(Cl)c(Cl)c3)c(Nc3ccc(Cl)c(Cl)c3)nc2c1 [TCMDC-125794],113.6%
24,CC1CCN(c2nc(C(=O)Nc3ccc(F)cc3C(F)(F)F)c(C(C)C)s2)CC1 [TCMDC-134661],-14.15%
25,CN(C)c1cccc(CN2CC=C(c3c[nH]c4ccc(Cl)cc34)CC2)c1 [TCMDC-138946],8.82%
26,N#Cc1cccc(NC(=O)NC2CCN(CCCCCNC(=O)C3CC3c3ccc(Cl)c(Cl)c3)CC2)c1 (centres unmarked) [TCMDC-136250],5.084%
